# KinaseGlo FLuc: Kinase-Glo luciferase inhibition (counter-screen); Kinase-Glo luciferase, ATP luminescence, 8 min; Potency, µM (titrated, usually from 38.3 µM), for the others: top-dose activity change, negative = inhibition, hits mostly inhibitors; AID 1379; hit rate 0.28% among 200,000; note: nearly all actives have a fitted effect of over 60% in size
#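 Compound is pinned into ATP-containing buffer (10 uM ATP, imidazole pH 7.2, 7 mM MgCl2). Kinase-Glo luciferase reagent is then added. Light output is recorded following an 8-min room-temperature incubation.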
# RORgamma inh: inhibitors of mouse ROR gamma transcriptional activity. P51450. Drosophila S2 Gal4-RORgamma UAS-luciferase reporter, 20 h. Potency, µM (series often up to 53.6 µM), inactives show at the highest dose activity change, negative = inhibition, actives largely listed as inhibitors. hit rate 5.4% among 310,000. AID 2551; note: nearly all actives have a fitted effect of over 60% in size
# Target sequence (P51450 whole entry, looked up, the tested form may be a part): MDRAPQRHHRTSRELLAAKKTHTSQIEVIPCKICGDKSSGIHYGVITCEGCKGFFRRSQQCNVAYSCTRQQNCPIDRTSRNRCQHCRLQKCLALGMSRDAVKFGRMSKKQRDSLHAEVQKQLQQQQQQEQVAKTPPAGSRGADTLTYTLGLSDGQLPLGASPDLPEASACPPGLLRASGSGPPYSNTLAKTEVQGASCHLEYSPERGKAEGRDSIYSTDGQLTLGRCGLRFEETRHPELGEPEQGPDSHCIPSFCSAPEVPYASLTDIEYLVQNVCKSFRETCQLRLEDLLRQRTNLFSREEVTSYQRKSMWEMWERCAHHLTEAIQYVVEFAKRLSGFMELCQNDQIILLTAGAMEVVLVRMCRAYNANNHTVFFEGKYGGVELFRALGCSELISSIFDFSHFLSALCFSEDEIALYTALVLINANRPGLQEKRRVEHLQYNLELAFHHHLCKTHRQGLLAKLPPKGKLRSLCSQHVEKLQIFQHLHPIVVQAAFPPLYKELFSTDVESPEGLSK
#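 Stably transfected Drosophila Schneider cells are the test system, with ROR gamma fused to Gal4 and luciferase under UAS control; luminescence is read after 20 hr of 700 uM copper sulfate induction at ambient temperature.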
# Gal4-VP16 FLuc: Gal4-VP16 reporter inhibition counter-screen | Potency, µM (top dose mostly 53.6 µM), for inactives: at the top dose activity, negative = inhibition, hits mostly inhibitors | hit rate 3.5% among 310,000 | Drosophila S2 Gal4-VP16 UAS-luciferase, luminescence, 20 h;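 note: Gal4-VP16 expression switched on by copper sulfate through the metallothionein promoter; nearly all actives have a fitted effect of over 50% in size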
# * hit, by the source's call; ? = inconclusive; · = no result given; [ ] = dose if it differs, or a comment. Hits are enriched below; roughly 6.4% of the tested compounds scored in any of these assays. Calls come from the whole dose curve; as a rule, active = well fitted curve in the direction sought with a large enough effect; inconclusive = small, poorly fitted or top-dose-only effect, or another doubt; inactive = no such curve, though single readings can be large; an effect the other way counts as inactive or inconclusive. % is set by controls: 0 for no effect and ±100 for the full control effect; potency is the fitted concentration of half-maximal effect.
SMILES,KinaseGlo FLuc,RORgamma inh,Gal4-VP16 FLuc
Cc1[nH]n(-c2ccccc2)c(=O)c1/C=N/NC(=O)c1ccccc1F,·,0.5µM*,1µM*
CC(=O)N1CCC(N(CCN2CCOCC2)C(=S)Nc2ccc(C)c(C)c2)CC1,2%,?,-1%[10 µM]
CCOc1ccc(C(C)=O)cc1COc1cccnc1[N+](=O)[O-],·,-27%,3%
C=CCn1c(O)c(N=Nc2ccccc2)c2ccccc21,·,?,5%
COc1ccc(-c2nc(N3CCCCCC3)sc2C(=O)c2ccccc2)cc1,-4%,-17%,-2%
S=C(Nc1cccc(Cl)c1Cl)Nn1cnnc1,0%,-18%,?
CC(C)C[C@H](NC(=O)C1CC(=O)N(c2ccc3c(c2)OCCO3)C1)C(=O)N1CCCCC1 (stereo partly specified),·,1%,5%
CCN1C(=O)CC(N2CCC(C(=O)N3CCOCC3)CC2)C1=O (stereo unspecified),2%,-37%,2%
CCOc1cc(NC(=S)Nc2cccc(C)c2)c(OCC)cc1NC(=O)CC(C)C,-5%,6.3µM*,20µM*
COC(C[C@@H]1O[C@@H]1[C@@H](O)COCc1ccccc1)OC,·,12%,8%
COc1ccc(Cl)cc1/C=C/c1ccc2cccc(O)c2n1,·,0.89µM*,0.79µM*
OCCOCCn1c(-c2ccccc2)nc(=S)c2c1CCCC2,-3%,-21%,1%
O=C1Cc2cc(S(=O)(=O)Nc3ccccc3Cl)cc3c2N1CCC3,·,20%,4%
Cc1onc(-c2c(Cl)cccc2Cl)c1C(=O)c1c[nH]c(C(=O)NCC2CCCO2)c1 (stereo unspecified),0%,34%,9%
c1ccc2c(c1)OCC(CNCC1COc3ccccc3O1)O2 (stereo unspecified),·,14%,18%
Cc1cccc(-n2ncc3c(Nc4ccc(F)cc4)ncnc32)c1,1%,-13%,11µM*
O=C(Nc1nc2ccccc2n1Cc1ccccc1)c1ccc(COc2ccccc2[N+](=O)[O-])o1,-2%,?,?
N/C(COc1cccc(C(F)(F)F)c1)=N\NC(=O)c1cccnc1Oc1ccccc1,-2%,0.5µM*,1.3µM*
O=C(NCc1cccnc1)/C(=C\c1ccc(-c2ccc(Cl)c(Cl)c2)o1)S(=O)(=O)c1ccccc1,5%,8.9µM*,5.6µM*
CCCN(CCC)S(=O)(=O)c1ccc(C(=O)NCc2ccco2)cc1,·,9%,0%
O=C(NC(=S)NCCc1ccccc1)c1ccccc1,-5%,5.6µM*,?
S=c1[nH]nc(COc2ccccc2)n1/N=C/c1cccnc1,-1%,-56%,?
CCC(C(=O)Nc1ccc(C)cc1)c1ccccc1 (stereo unspecified),1%,23%,1%
O=C(CC1C(=O)NCCN1Cc1cccc(F)c1)NC1CCCCC1 (stereo unspecified),·,18%,-2%
Cc1cccc(-n2cnc3cc([N+](=O)[O-])ccc32)c1,-1%,37%,15%
SMILES,KinaseGlo FLuc,RORgamma inh,Gal4-VP16 FLuc
CC1CCN(S(=O)(=O)c2ccc(C(=O)Nc3nnc(C4=COCCO4)o3)cc2)CC1,·,1.1µM*,1µM*
CC(C)(C)C(=O)OCc1nc(-c2ccc(C(F)(F)F)cc2)cs1,·,43%,5%
NNc1nc2cccnc2n(CCNc2ncc(C(F)(F)F)cc2Cl)c1=O,1%,10µM*,2%
CC(C)(C)c1cc(NC(=O)c2cccc(S(=O)(=O)N3CCOCC3)c2)no1,-2%,43%,9%
CSc1nc(Sc2ccc(Cl)cc2)c2ccccc2n1,1%,16µM*,-11%
O=C(CCc1nnc(Cc2ccc3c(c2)OCO3)o1)NC(c1ccccn1)C(F)(F)F (stereo unspecified),-6%,-7%,-1%
C(=C\c1ccccc1)/C=N/Nc1nc(N2CCOCC2)nc(N2CCOCC2)n1,-4%,-2%,-2%
C=CCn1c(C(C)(C)C)nc2ccccc21,-3%,-26%,7%
O=C(COc1ccccc1)NC1CCCN(Cc2ccccc2F)C1 (stereo unspecified),·,6%,0%
CCOC(=O)C1=C(c2ccccc2)NC(=S)NC1c1cc([N+](=O)[O-])ccc1OC (stereo unspecified),2%,13µM*,?
CCOc1ccccc1NC(=O)c1ccc2ccccc2c1,·,26%,?
Cc1nc2nc(CNC(=O)OC(C)(C)C)nn2c(C)c1CCC(=O)Nc1ccc2c(c1)OCO2,·,-12%,-3%
CC(CCc1ccccc1)NC(=O)Cn1cccc1C(=O)c1ccccc1 (stereo unspecified),·,21%,15%
COc1cccc(C(=O)C(C#N)=C(SC)SC)c1,·,-100%,?
CCn1c(=S)[nH]c2ccccc21,15%,?,?
Cc1ccc(CNC(=O)Nc2ccc(Cl)cc2)cc1,·,33%,4%
CCN1CCCc2cc(CN(CCN3CCOCC3)C(=S)Nc3ccccc3OC)ccc21,1%,10µM*,-14%
O/C(=C\c1nc2ccccc2nc1/C=C(\O)c1ccccc1)c1ccccc1,0%,10µM*,5%[10 µM]
COc1cc(OC)cc(C(=O)NNC(=O)c2cc3ccccc3cc2O)c1,·,-35%,4%
COCCC1CCCCN1C(=O)c1cc(COc2ccc(-n3cncn3)cc2)on1 (stereo unspecified),·,0%,8.9µM*
Cc1ccc(NC(=O)CC2SC3=NCCN3C2=O)cc1 (stereo unspecified),-2%,?,11µM*
COc1ccccc1CNC(=O)c1ccc2c(=O)n(CC3CCCO3)c(=S)[nH]c2c1 (stereo unspecified),·,-39%,-23%
COc1ccc(C)cc1NC(=O)C(=O)N/N=C(\C)CC(=O)Nc1cccnc1,-1%,-39%,9%
COCCCn1c(-c2ccc(OC)cc2)nc2nc3ccccc3nc21,-3%,?,6%
CC1=NN(C(=O)COc2ccccc2)C(O)(c2ccccc2)C1 (stereo unspecified),-2%,6.3µM*,10µM*
SMILES,KinaseGlo FLuc,RORgamma inh,Gal4-VP16 FLuc
CCc1c2c(nc3ccc4c(c13)OCCO4)-c1nc3ccccc3c(=O)n1C2,·,2.5µM*,13µM*
Cc1cc(C)nc(SCNC(=O)c2ccccc2)n1,1%,2.8µM*,4µM*
Cc1onc(-c2ccccc2)c1C(=O)NC(=S)Nc1sc2c(c1C#N)CCC(C)C2 (stereo unspecified),2%,2.8µM*,?
C1=CC(c2cc3ccccc3o2)OC(CCc2ccccc2)C1 (stereo unspecified),·,-5%,0%
CCCN1CNC(=S)N(c2ccccc2OC)C1,2%,?,-23%
COc1ccc(/C=N/OC/C(O)=C(\C#N)c2nc3ccccc3[nH]2)cc1,-6%,11µM*,?
O=C1C[C@@H](c2ccc(O)c(O)c2)Oc2cc(O[C@H]3O[C@@H](CO)[C@H](O)[C@@H](O)[C@@H]3O)cc(O)c21,·,-12%,-2%
N/C(=N\OC(=O)Cc1ccc(Cl)cc1)c1ccccn1,0%,-13%,?
O=C(CCCl)N1CCCC2(CCCCC2)C1,·,-1%,-3%
N#Cc1cnc(Nc2nc3ccccc3o2)nc1-c1ccccc1,0%,2.5µM*,5µM*
CC(=O)N[C@@H](c1ccccc1)[C@]1(C)C[C@H]1[C@@H](C)C(=O)Nc1ccc2ccccc2c1,-3%,0.35µM*,-3%
COc1ccc(OC)c(NC(=S)NCCSc2ccc(C)cc2)c1,1%,14µM*,?
CCOc1ccc(N(CC(=O)NCC2CCCO2)C(=O)CCC(=O)Nc2ccccn2)cc1 (stereo unspecified),-1%,18%,-2%
O=C(N/N=C/c1ccc(N2CCCCC2)o1)c1ccccc1[N+](=O)[O-],-8%,?,8.9µM*
CCCn1ncc2c(Nc3ccc(C)c(C)c3)ncnc21,·,23%,?
CCOC(=O)c1cc(-c2ccc(F)cc2)n(CCC(=O)NC2CCN(Cc3ccccc3)CC2)c1C,-3%,-42%,1%
Cc1nnc(NC(=O)c2ccc3c(c2)OCO3)s1,-13%,-43%,-16%
CS(=O)(=O)N(CC(=O)N1CCOCC1)c1ccccc1,·,-14%,3%
Cc1csc(NC(=O)c2ccc(OCC3CCCO3)cc2)n1 (stereo unspecified),-15%,3.5µM*,?

# Bioassay records: PubChem BioAssay, National Center for Advancing Translational Sciences (NCATS)
